Results published in the supplement of paper PMC11732987, “Enantioselective OTUD7B fragment discovery through chemoproteomics screening and high-throughput optimisation” (Communications Chemistry, 2025).
Unmarked numbers belong to inactive results.

What was measured:
Assay in all cases: log2 ratio of Biotin-Ahx-Ub-VS probe labelling (fragment/DMSO); higher = less target engagement (more negative = stronger competition), active = hit call of the paper (q ≤ 0.05, log2 ratio ≤ -1)
Details in all cases: compound concentration: 200 uM; treatment time: 3 h
[1] = molecular target: T1, USP42 (UniProt Q9H9J4)
T1 sequence (whole entry): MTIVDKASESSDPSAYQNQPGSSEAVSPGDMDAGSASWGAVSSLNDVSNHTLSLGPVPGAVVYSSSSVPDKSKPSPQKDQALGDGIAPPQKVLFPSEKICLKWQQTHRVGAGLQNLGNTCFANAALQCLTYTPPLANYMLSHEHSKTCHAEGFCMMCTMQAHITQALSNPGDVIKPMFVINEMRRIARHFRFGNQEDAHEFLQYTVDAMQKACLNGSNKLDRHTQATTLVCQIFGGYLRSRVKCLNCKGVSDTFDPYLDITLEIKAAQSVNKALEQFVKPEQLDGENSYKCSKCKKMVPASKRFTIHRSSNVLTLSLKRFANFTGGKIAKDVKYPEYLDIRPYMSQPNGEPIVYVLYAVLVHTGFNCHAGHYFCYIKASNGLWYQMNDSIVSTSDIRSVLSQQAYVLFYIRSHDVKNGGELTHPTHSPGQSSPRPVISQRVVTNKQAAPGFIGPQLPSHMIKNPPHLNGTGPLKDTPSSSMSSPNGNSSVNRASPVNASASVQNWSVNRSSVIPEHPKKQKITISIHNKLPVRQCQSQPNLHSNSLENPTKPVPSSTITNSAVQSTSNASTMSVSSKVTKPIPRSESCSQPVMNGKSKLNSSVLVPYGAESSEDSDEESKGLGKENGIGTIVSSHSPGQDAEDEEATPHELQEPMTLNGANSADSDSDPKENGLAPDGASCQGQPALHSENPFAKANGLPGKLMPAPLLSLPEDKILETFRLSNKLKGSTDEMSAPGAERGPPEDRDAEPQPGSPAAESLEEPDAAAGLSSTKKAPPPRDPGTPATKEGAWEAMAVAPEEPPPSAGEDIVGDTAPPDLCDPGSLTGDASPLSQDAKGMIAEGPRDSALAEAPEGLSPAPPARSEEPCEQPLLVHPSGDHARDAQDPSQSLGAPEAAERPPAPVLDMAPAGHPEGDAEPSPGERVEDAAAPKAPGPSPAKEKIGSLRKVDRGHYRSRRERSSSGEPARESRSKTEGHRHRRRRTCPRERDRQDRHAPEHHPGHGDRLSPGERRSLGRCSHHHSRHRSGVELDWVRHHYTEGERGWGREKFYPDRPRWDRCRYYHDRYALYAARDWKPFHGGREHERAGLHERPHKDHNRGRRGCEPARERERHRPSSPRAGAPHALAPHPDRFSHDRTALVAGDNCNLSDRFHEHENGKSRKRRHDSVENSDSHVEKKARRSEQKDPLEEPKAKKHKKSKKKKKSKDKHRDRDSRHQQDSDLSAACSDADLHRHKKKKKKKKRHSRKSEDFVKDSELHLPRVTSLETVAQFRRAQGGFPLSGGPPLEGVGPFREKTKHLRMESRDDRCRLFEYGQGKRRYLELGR
Procedure, shortened: (§1)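 Global-median-normalised Spectronaut label-free quantities were compared by unpaired t-test, and values are average log2 ratios of fragment over vehicle. Only proteins with ≥2 unique peptides were used. HEK293T lysate (495 µg per sample) was treated in triplicate with fragment at 200 µM or vehicle for 3 h and then with Biotin-Ahx-Ub-VS at 0.5 µM final for 1 h. Labelled DUBs were then NeutrAvidin-enriched, digested with LysC and trypsin, and run by diaPASEF LC-MS/MS.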

[2] = molecular target: USP46 (UniProt P62068)
Procedure, shortened: as §1

[3] = molecular target: T2, USP47 (UniProt Q96K76)
T2 sequence (whole entry): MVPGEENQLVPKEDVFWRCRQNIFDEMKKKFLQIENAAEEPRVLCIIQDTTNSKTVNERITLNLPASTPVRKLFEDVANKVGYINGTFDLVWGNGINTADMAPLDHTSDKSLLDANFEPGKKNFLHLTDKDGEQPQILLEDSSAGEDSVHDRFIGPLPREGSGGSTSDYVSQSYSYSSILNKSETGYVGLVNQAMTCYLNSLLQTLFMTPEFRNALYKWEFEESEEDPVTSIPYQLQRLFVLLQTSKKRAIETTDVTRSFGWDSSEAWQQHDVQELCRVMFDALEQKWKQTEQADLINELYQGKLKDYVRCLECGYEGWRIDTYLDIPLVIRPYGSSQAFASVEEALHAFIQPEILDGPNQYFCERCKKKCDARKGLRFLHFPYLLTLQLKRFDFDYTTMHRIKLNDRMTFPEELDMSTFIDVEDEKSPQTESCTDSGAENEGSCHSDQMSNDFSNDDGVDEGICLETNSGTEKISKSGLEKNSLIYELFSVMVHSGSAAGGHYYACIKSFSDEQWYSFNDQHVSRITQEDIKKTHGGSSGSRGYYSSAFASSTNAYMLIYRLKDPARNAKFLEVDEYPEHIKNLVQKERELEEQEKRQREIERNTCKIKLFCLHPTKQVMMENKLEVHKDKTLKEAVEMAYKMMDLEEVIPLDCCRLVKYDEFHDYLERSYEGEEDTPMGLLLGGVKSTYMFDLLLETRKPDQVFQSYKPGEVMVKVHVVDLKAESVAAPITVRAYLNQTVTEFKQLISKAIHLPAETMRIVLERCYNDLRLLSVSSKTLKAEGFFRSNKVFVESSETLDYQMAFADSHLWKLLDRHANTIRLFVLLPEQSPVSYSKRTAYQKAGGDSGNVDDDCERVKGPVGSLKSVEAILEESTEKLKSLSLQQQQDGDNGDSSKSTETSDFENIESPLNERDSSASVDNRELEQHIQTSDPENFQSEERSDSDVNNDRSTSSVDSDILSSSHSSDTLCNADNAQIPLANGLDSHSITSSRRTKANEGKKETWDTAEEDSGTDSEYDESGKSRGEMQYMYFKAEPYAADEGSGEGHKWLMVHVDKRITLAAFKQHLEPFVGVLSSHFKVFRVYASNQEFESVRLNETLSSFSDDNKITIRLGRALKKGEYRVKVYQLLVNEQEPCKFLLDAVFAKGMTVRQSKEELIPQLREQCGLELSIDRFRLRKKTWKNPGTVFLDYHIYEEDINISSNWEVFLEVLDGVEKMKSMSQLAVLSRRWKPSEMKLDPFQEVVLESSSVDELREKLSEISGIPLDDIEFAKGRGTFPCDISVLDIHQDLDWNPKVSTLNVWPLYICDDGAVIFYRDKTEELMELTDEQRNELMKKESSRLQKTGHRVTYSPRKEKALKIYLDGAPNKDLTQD
Procedure, shortened: as §1

[4] = molecular target: T3, USP48 (UniProt Q86UV5)
T3 sequence (whole entry): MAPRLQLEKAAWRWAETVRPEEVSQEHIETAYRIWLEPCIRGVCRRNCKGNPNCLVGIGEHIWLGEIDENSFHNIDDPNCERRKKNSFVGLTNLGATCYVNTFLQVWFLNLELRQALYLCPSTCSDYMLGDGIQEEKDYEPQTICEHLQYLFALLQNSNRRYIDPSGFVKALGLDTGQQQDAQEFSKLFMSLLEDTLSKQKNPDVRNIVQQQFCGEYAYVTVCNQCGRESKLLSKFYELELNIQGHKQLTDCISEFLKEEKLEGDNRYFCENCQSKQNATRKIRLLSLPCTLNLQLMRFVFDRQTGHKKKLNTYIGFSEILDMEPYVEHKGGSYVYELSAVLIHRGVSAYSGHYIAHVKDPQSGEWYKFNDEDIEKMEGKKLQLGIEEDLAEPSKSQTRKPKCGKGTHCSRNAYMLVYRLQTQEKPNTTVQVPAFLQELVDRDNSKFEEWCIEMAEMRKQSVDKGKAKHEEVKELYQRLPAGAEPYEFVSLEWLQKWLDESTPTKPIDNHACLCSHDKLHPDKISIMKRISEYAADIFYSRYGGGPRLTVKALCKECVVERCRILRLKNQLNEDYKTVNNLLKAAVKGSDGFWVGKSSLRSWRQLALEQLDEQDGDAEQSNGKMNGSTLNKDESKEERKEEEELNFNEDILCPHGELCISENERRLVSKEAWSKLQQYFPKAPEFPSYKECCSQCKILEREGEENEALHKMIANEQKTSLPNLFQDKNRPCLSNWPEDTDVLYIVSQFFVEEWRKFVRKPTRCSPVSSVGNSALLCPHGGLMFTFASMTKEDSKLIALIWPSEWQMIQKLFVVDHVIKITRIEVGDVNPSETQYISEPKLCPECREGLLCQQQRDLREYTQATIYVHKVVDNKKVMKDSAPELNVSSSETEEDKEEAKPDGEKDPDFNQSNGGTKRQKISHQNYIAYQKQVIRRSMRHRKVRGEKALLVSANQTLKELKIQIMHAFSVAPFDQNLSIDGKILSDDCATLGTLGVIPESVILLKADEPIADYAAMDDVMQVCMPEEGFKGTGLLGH
Procedure, shortened: as §1

[5] = molecular target: T4, USP5 (UniProt P45974)
T4 sequence (whole entry): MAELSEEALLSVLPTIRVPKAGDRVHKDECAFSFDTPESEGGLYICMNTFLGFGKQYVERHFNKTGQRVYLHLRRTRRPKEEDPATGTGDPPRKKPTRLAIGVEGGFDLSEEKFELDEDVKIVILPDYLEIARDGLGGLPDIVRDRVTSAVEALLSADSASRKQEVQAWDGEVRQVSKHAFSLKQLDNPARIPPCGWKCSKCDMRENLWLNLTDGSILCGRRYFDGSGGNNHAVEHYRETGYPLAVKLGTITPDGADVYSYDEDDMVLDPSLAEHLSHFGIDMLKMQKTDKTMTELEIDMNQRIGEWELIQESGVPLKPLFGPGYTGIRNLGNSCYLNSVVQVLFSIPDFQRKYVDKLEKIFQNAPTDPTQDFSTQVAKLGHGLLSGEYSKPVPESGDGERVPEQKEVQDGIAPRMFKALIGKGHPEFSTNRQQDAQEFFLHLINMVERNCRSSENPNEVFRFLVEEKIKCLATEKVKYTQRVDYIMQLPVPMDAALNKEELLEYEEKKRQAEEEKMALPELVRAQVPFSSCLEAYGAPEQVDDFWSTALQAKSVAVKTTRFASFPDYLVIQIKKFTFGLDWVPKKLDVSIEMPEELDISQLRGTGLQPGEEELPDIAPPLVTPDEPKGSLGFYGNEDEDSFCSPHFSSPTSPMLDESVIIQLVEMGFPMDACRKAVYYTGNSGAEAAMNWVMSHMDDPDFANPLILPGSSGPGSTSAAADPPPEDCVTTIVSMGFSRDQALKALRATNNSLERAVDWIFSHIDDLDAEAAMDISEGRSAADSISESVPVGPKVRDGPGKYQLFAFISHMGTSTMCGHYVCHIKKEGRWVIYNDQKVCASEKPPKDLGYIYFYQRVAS
Procedure, shortened: as §1

[6] = molecular target: USP54 (UniProt Q70EL1)
Procedure, shortened: as §1

[7] = molecular target: USP7 (UniProt Q93009)
Procedure, shortened: as §1

[8] = molecular target: T5, USP8 (UniProt P40818)
T5 sequence (whole entry): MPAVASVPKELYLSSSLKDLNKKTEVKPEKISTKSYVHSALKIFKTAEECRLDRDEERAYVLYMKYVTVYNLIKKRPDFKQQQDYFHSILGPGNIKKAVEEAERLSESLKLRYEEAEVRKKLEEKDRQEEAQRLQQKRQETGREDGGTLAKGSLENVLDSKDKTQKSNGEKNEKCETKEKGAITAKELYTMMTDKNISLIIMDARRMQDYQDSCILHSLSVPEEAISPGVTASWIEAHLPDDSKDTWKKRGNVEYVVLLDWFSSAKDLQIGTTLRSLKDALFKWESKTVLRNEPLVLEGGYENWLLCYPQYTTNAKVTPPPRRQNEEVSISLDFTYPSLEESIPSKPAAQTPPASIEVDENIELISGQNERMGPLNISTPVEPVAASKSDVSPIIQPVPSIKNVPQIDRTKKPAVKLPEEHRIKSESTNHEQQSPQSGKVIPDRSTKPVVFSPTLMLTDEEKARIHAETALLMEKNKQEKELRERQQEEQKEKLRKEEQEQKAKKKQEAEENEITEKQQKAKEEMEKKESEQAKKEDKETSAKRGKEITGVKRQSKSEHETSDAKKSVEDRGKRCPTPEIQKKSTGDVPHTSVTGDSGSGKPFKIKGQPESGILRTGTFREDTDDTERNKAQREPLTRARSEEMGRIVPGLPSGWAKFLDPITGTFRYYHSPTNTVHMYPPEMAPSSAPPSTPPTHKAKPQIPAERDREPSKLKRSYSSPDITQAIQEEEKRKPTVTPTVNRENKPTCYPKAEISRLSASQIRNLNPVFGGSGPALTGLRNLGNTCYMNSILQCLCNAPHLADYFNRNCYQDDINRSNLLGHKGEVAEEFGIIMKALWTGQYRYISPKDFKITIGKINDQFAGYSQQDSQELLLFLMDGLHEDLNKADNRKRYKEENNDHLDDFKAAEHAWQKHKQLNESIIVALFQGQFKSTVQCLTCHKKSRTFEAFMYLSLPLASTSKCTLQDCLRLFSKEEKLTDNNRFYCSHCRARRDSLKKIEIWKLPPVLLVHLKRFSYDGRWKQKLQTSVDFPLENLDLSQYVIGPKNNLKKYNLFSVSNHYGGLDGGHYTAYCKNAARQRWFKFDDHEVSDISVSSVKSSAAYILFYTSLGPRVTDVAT
Procedure, shortened: as §1

[9] = molecular target: USP9X (UniProt Q93008)
Procedure, shortened: as §1

[10] = molecular target: UniProt O00487
Procedure, shortened: as §1

Chain of USP54 (Q70EL1 whole entry): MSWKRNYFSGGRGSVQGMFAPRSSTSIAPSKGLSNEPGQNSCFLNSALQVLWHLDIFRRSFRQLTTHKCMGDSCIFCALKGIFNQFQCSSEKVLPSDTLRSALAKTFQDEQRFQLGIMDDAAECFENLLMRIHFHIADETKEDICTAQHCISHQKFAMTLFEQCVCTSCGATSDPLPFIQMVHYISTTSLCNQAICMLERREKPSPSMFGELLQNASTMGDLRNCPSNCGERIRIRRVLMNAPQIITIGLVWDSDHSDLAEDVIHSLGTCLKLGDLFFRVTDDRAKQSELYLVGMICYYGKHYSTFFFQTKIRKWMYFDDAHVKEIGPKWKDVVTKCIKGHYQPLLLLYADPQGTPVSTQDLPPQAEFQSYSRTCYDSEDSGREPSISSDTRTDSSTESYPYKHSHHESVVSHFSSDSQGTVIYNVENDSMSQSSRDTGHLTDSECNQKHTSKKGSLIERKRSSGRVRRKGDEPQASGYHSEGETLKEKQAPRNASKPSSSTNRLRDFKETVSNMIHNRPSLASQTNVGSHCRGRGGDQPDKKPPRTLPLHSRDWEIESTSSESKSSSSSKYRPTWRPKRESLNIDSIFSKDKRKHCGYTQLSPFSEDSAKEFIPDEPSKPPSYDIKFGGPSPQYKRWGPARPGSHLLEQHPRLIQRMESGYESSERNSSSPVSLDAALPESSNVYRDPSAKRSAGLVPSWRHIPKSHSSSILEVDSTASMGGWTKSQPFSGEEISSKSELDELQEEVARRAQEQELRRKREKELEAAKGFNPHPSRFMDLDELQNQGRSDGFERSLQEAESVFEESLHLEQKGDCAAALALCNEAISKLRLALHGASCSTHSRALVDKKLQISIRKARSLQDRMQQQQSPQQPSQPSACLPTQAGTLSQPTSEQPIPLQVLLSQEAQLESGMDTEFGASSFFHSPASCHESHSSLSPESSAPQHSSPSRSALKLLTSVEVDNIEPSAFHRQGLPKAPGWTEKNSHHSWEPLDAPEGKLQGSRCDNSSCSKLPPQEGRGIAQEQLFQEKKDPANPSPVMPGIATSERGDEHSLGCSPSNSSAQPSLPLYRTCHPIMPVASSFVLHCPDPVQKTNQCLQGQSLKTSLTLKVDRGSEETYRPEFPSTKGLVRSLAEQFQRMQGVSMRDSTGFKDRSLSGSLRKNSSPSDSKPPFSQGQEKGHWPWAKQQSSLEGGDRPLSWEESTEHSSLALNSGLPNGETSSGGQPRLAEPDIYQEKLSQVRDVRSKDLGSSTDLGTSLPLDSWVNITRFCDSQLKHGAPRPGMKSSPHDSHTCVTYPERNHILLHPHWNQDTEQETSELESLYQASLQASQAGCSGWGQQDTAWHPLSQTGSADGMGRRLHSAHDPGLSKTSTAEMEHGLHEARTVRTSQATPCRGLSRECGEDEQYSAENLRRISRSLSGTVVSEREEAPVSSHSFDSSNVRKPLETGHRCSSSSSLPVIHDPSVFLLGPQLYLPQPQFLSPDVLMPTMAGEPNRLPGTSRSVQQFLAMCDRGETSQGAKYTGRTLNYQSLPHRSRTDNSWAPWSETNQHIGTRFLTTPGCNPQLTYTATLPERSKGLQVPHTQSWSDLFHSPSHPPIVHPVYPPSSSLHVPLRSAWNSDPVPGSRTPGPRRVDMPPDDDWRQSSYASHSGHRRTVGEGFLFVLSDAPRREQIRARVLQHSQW
Chain of UniProt O00487 (O00487 whole entry): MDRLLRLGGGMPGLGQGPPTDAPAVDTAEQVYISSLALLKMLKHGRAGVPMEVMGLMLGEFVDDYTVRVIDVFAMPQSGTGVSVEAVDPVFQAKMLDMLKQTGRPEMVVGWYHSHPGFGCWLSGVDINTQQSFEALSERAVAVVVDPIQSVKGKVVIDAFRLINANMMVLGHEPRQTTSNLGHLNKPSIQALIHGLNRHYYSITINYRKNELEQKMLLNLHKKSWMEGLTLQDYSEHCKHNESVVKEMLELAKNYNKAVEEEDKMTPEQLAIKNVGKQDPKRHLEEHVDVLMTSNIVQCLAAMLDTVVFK
Chain of USP7 (Q93009 whole entry, looked up): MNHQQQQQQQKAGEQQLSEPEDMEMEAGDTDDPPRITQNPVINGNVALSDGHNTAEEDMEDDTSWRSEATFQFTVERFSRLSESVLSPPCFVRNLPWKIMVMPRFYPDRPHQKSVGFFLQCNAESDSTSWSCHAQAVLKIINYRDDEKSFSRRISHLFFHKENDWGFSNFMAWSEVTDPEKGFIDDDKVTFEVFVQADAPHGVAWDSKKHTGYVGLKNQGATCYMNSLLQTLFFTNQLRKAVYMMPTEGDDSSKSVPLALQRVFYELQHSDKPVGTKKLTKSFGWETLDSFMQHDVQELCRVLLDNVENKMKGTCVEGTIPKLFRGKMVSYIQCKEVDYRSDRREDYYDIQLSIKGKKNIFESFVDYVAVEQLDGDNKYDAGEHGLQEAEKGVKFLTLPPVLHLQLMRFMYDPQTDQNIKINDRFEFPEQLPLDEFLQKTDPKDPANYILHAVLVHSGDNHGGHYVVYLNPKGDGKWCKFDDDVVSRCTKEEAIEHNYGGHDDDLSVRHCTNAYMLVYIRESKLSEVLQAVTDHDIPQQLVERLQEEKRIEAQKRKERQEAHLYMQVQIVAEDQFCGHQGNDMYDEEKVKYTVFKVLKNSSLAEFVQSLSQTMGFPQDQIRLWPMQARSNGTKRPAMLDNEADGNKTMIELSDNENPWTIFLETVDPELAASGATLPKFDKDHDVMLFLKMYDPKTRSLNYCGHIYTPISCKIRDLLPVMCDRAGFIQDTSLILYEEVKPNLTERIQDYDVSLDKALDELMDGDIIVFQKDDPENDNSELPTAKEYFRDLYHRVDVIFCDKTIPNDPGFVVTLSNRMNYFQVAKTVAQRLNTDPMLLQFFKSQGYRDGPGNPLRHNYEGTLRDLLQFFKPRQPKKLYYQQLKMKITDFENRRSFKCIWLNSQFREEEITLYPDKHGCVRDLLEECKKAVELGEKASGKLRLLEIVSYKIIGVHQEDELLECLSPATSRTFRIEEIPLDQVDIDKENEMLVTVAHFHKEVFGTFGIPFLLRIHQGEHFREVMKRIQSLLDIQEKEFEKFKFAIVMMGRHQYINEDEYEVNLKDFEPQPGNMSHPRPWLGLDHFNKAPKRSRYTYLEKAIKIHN
Chain of USP46 (P62068 whole entry): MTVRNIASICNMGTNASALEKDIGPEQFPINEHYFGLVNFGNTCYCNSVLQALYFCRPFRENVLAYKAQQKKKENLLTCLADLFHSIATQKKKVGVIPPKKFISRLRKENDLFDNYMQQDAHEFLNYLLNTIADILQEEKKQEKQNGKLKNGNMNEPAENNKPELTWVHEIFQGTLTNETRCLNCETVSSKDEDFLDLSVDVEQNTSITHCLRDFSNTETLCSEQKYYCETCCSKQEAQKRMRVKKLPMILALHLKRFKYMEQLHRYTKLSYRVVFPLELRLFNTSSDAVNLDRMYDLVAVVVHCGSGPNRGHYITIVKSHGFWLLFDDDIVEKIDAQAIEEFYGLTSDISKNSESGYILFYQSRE

Compound: O=C(CCl)N1CC=C(c2c[nH]c3ccccc23)CC1
- log2 ratio of Biotin-Ahx-Ub-VS probe labelling [1]: 0.0977
- log2 ratio of Biotin-Ahx-Ub-VS probe labelling [2]: -1.44 (active)
- log2 ratio of Biotin-Ahx-Ub-VS probe labelling [3]: 0.0399
- log2 ratio of Biotin-Ahx-Ub-VS probe labelling [4]: -0.728
- log2 ratio of Biotin-Ahx-Ub-VS probe labelling [5]: -0.577
- log2 ratio of Biotin-Ahx-Ub-VS probe labelling [6]: 0.155
- log2 ratio of Biotin-Ahx-Ub-VS probe labelling [7]: -1.53 (active)
- log2 ratio of Biotin-Ahx-Ub-VS probe labelling [8]: -0.785
- log2 ratio of Biotin-Ahx-Ub-VS probe labelling [9]: -0.82
- log2 ratio of Biotin-Ahx-Ub-VS probe labelling [10]: -0.0429
